Sfp PPTase inh = Sfp phosphopantetheinyl transferase inhibition | Biochemical Sfp PPTase activity, qHTS | AID 1490 | actives 3.5% (n = 310,000) | Potency, µM, hits mostly inhibitors | Q9F4F7;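 note: the enzyme is Sfp with the accession as filed and its product quenches rhodamine fluorescence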
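Sfp 15 nM + cpd, 15 min RT; start w/ rhodamine-CoA 5 uM, BHQ-2-YbbR 12.5 uM (final); 50 mM Hepes pH 7.6, 10 mM MgCl2, 0.01% NP-40, 0.01% BSA; read 525/598 nm at 0 and 30 min.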
Tau fluor cs = counter-screen for tau fibril formation inhibitors. actives 0.93% (n = 280,000). tau K18 P301L Alexa594 fluorescence, heparin fibrillization. Potency, µM (highest dose often 57.7 µM); note: nearly all actives have a fitted effect of over 55% in size
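Human K18 P301L tau (15 uM unlabeled plus 0.24 uM Alexa 594-labeled, final) in 100 mM sodium acetate pH 7 was mixed with compound and 20 uM heparin and incubated 6 hr at 37 C.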
FBPA coupling cs = inhibits coupling enzyme system, counter-screen for aldolase hits. coupling enzyme system counterscreen, AmpLite Red fluorescence. activity change, negative = inhibition, % at 58.2 µM, hits read low. actives 0.67% (n = 290,000); in the data active = activity change below about -30%
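First, compound is pin-transferred into glyceraldehyde-3-phosphate coupling-enzyme reagent at 57.5 uM final and held 10 min at RT. Next, substrate, coupling system and AmpLite Red are added. After 20 min RT, fluorescence (525/598 nm) is read.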
G9a block = blocks human histone lysine methyltransferase G9a. Q96KQ7. G9a H3K9 monomethylation, AlphaScreen, 2 h. Potency, µM (titrated, usually from 102 µM), most hits filed as inhibitors. actives 8.8% (n = 350,000). AID 504332; note: nearly all actives have a fitted effect of over 75% in size
Target sequence (Q96KQ7 913-1193 limits assumed): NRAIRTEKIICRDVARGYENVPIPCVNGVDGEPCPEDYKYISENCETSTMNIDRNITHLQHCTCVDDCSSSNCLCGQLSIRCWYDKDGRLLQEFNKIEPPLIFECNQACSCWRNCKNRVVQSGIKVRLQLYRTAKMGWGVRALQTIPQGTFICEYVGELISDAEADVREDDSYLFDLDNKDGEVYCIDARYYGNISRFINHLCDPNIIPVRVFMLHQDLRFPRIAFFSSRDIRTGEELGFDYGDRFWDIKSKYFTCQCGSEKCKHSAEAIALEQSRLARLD
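Compounds were preincubated with 20 nM G9a for 15 min, after which biotinylated H3K9 peptide (500 nM) and SAM (20 uM) started a 2 h room-temperature reaction. Monomethylated product was quantified by antibody-based AlphaScreen chemiluminescence.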
Tau FP inhib = inhibitors of human tau fibril formation | AID 1468 | K18 P301L tau heparin fibrillization, Alexa594 FP, 6 h | P10636 | actives 0.39% (n = 280,000) | Potency, µM (series often up to 57.7 µM), actives largely listed as inhibitors; note: nearly all actives have a fitted effect of over 55% in size
Target sequence (P10636 561-689 P618L limits assumed): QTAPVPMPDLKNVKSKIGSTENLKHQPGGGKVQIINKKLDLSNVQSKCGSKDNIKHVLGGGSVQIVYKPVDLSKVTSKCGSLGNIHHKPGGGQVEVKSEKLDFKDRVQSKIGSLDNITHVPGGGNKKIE
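Steps: dispense K18 P301L tau (15 uM plus 0.24 uM Alexa 594 tracer, final) in pH 7 sodium acetate; add compound; add heparin (20 uM final); incubate 6 hr, 37 C; add ThT (30 uM final); after 1 hr ambient, read FP.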
Tau ThT inhib = tau fibrillization inhibition (ThT binding); P10636; recombinant tau K18 P301L (four-repeat tau fragment), heparin-induced fibrillization, ThT fluorescence; Potency, µM (titrated, usually from 57.4 µM), actives largely listed as inhibitors; actives 2.1% (n = 270,000); note: nearly all actives have a fitted effect of over 55% in size
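In this qHTS, human K18 P301L tau is incubated with compound and heparin for 6 hr at 37 C, and Thioflavin T fluorescence then reports fibril load.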
Numbers stand for hits; i = inactive; ? = inconclusive; nt = no result shown; [ ] = remark or other dose. The list is not random: actives were taken first. Their share in the collection is about 11%. Unless noted, calls come from the whole dose curve; as a rule, active = well fitted curve in the direction sought with a large enough effect; inconclusive = small, poorly fitted or top-dose-only effect, or another doubt; inactive = no such curve, though single readings can be large; an effect the other way counts as inactive or inconclusive.

SMILES	Sfp PPTase inh	Tau fluor cs	FBPA coupling cs	G9a block	Tau FP inhib	Tau ThT inhib
COc1ccc2c(c1OC)C(Cc1ccccc1)N1CCc3cc4c(cc3C1=C2)OCO4 (centres undefined)	50µM	?	-33	nt	i	16µM
CCn1c(SCC(=O)NC(C)(C)C)nnc1-c1ccccn1	i	i	i	56µM	i	i
COc1ccc(Cl)cc1NC(=S)N(CCCN1CCOCC1)Cc1cn(C)c2ccccc12	13µM	?	i	10µM	i	i
CCc1noc(-c2ccc(N3CCCCC3C)c([N+](=O)[O-])c2)n1 (centres undefined)	nt	i	nt	?	i	i
O=C(NC(Cc1ccccc1)c1nc2ccccc2[nH]1)C1CC(=O)N(c2ccc3c(c2)OCCO3)C1 (centres undefined)	?	i	i	12.6µM	i	i
Cc1ccc(NC(=O)CCCc2ccccc2)c([N+](=O)[O-])c1	i	nt	i	3.2µM	nt	nt
COc1ncc2nc(-c3cccs3)c(=O)n(-c3ccccc3)c2n1	i	nt	i	i[12.7 µM]	nt	nt
O=C(Nc1ccc(Cl)c(-c2nc3cc(Cl)ccc3o2)c1)c1cc([N+](=O)[O-])ccc1N1CCOCC1	nt	?	nt	i	i	i
CCn1c2ccccc2c2cc(CN3CCN(S(=O)(=O)CC)CC3)ccc21	?	i	i	11µM	i	i
CC(=O)Nc1ccc(SCC(=O)Nc2cc(C)on2)cc1	?	i	i	45µM	i	i
CC(C)(C)C(=O)N1CCN(c2ccc(Cl)cc2[N+](=O)[O-])CC1	i	i	i	i	i	i
CCN(C(=O)COC(=O)Cc1ccc(F)cc1)c1c(N)n(Cc2ccccc2)c(=O)[nH]c1=O	nt	nt	nt	i[12.7 µM]	nt	nt
CNC(=S)N(CCc1c(C)[nH]c2ccccc12)Cc1cc(OC)c(OC)c(OC)c1	i	?	i	?	i	i
Brc1ccc2[nH]c3c(N4CCc5ccccc5C4)ncnc3c2c1	i	11.2µM[quencher]	i	i	i	i
O=C1/C(=C/c2ccncc2)SC(=S)N1Nc1ccccc1	?	?	i	32µM	?	18µM
COc1ccc(C(=O)c2no[n+]([O-])c2C(=O)c2ccc(OC)cc2)cc1	i	i	i	8.9µM	?	18µM
COc1ccc(N2CCN(C3CCCN(Cc4ccc(F)c(F)c4)C3)CC2)cc1 (centres undefined)	i	nt	i	44.7µM	nt	nt
COC(=O)CNC(=O)CN1C(=O)N(c2ccccc2)C(N(O)C(=O)Nc2ccccc2)C1(C)C (centres undefined)	i	i	i	?	i	i
CCCn1c(C2CCCN2c2nc(-c3ccc(C)cc3)cs2)nc2ccccc21 (centres undefined)	50µM	nt	i	40µM	nt	nt
CCCCc1ccc(NC(=S)Nc2ccc(Nc3ccc(OC)cc3)cc2)cc1	?	7.94µM[quencher]	i	12.6µM	?	8.91µM
COc1ccc(/C=C\c2onc(C)c2S(=O)(=O)N2CCC(C(=O)Nc3cccc(Cl)c3)CC2)cc1	nt	i	nt	i	14.1µM	i
CCOC(=O)c1scc(-c2ccccc2)c1S(=O)(=O)Nc1ccccc1OC	nt	i	nt	14µM	i	i
CCCCNc1nc2c(c(=O)n(Cc3ccc(Cl)c(Cl)c3)c(=O)n2C)n1C	nt	11µM[quencher]	nt	i	?	?
O=C(OCc1cc(=O)n2c(n1)sc1ccccc12)c1cccc(O)c1	i	i	i	i	i	?
c1cn2cc(-c3ccc4c(c3)OCO4)nc2s1	32µM	i	i	i[2.33 µM]	i	?
SMILES	Sfp PPTase inh	Tau fluor cs	FBPA coupling cs	G9a block	Tau FP inhib	Tau ThT inhib
O=C(O)c1ccc(/C=C2\SC(=S)N(NC(=O)c3ccccc3[N+](=O)[O-])C2=O)cc1	i	nt	i	?	nt	nt
O=C(NNC(=O)c1ccco1)c1ccccc1	i	i	i	i	i	i
CCN1CCOC(=O)C1CC(=O)Nc1cccc(OC)c1 (centres undefined)	nt	i	nt	?	i	?
COc1cc(O)c(NC(C)=O)c2nonc12	35µM	i	-54	22µM	?	7.9µM
COc1ccc(NC(=O)COC(=O)CNC(=O)c2cc(OC)c(OC)c(OC)c2)cc1	i	i	i	i	i	i
COc1ccc(-c2ccc3c(N)c(C(=O)Nc4ccc(C)cc4C)sc3n2)cc1OC	nt	8.9µM[quencher]	nt	?	i	?
CCCCN(C)CCn1c(=S)[nH]c2cc(OCC)c(OCC)cc2c1=O	i	i	i	11.2µM	i	i
COc1ccc(NS(=O)(=O)c2c(C)[nH]c(=O)[nH]c2=O)c(OC)c1	i	i	i	i[12.7 µM]	i	i
Cc1ccc(-c2csc3nc4cc(C(N)=O)ccc4c(=O)n23)cc1	79µM	i	i	i	i	i
Cc1ccc2[nH]c3c(c2c1)CN(C(=O)CN1CCN(c2ccccn2)CC1)CC3	i	i	i	20µM	i	?
Fc1ccc(-c2nn3c(C4COc5ccccc5O4)nnc3s2)cc1 (centres undefined)	39.8µM	i	i	3.16µM	i	i
Cc1ccc2cc(CCNC(=O)CCCc3ccccc3)c(=O)[nH]c2c1C	i	nt	nt	i	nt	nt
CCOc1ccc(NC(=O)CN2CCN(CC(=O)c3ccc(OC)c(OC)c3)CC2)cc1	i	i	i	2.5µM	i	i
Cc1cccc(N2CCN(C(=S)c3ccc([N+](=O)[O-])cc3)CC2)c1	25µM	i	i	4µM	i	i
CCOc1ccccc1C1N(c2ccc(F)cc2)C(=O)C2CCCN21 (centres undefined)	i	i	i	i[12.7 µM]	i	i
Cc1ccc(S(=O)(=O)N2CCOCC2)cc1NC(=O)c1cc(-c2ccccn2)nc2ccccc12	i	i	i	nt	i	i
CCN1C(=O)/C(=C\c2cccc(OC(=O)c3ccco3)c2)SC1=S	i	nt	-38	i	nt	nt
COc1ccc(NC(=O)N2CCc3c(sc4c3CCCC4)C2c2ccccc2OC)cc1 (centres undefined)	nt	i	nt	?	i	i
O=C(NC1CCCCC1)c1ccc2c(c1)N(Cc1ccc(F)cc1)C(=O)c1ccccc1S2(=O)=O	nt	?	nt	i	i	?
CCCN1CCC(=O)N(C(CSc2ccc(OC)cc2)c2ccccc2)CC1 (centres undefined)	i	nt	i	nt	nt	nt
CCCc1cc(=O)oc2cc(OCC(=O)NCCCN3CCCC3=O)ccc12	i	nt	nt	nt	nt	nt
COc1ccc(CNC(=O)CN2C(=O)c3cccnc3Oc3ccc(C)cc32)cc1	nt	i	nt	i	i	i
CCOC(=O)/C=C1\CN(Cc2cc(OC)c(OC)c(OC)c2)S(=O)(=O)c2ccc(C(F)(F)F)cc21	i	nt	i	35µM	nt	nt
COc1cc(C2NC(C(=O)O)CS2)ccc1OCc1ccccc1C#N (centres undefined)	18µM	i	i	20µM	i	i

Screening results deposited in PubChem by National Center for Advancing Translational Sciences (NCATS).
